Bioassay records from PubChem.
In the library only some 19% were active in any assay of this set; here they are far more common.
HT1080-NT tox: qHTS for induction of synthetic lethality in tumor cells producing 2HG: qHTS for the HT-1080-NT fibrosarcoma cell line; 1.6% of 360,000 active; AID 686970, 2013; HT-1080-NT fibrosarcoma viability, CellTiter-Glo ATP luminescence, 48 h; Potency, µM (top dose mostly 46.1 µM), without a hit: at the top dose activity, negative = less viability, usual class: cytotoxic;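 note: NT is the 2HG producing partner of a matched IDH1 knockdown line; potency is the fitted concentration of half-maximal effect; 0% = DMSO-treated cells and -100% = media-only wells without cells; nearly all actives have a fitted effect of over 55% in size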
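Fibrosarcoma NT cells, 750 per well in 5% FBS RPMI, were exposed to compound for 48 hours. Viability: CellTiter-Glo luminescence.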
ELG1 DNA repair: qHTS screen for small molecules that inhibit ELG1-dependent DNA repair in human embryonic kidney (HEK293T) cells expressing luciferase-tagged ELG1. HEK293T ELG1-luciferase reporter, luminescence, 16 h; DNA damage induced by 5-fluorouridine. Potency, µM (titrated, usually from 46.1 µM), inactives show at the highest dose activity change, negative = inhibition, hits mostly inhibitors. AID 504467, 2011. 2.3% of 330,000 active; note: potency is the fitted concentration of half-maximal effect; nearly all actives have a fitted effect of over 55% in size
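Overnight (16 hr) co-exposure of 2,000 cells/well to 5-fluorouridine and compound at 37 °C preceded detection. Luciferase was quantified via ONE-Glo luminescence; loss of signal denotes inhibition.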
HT1080 IDH1KD tx: qHTS for induction of synthetic lethality in tumor cells producing 2HG: qHTS for the HT-1080-IDH1KD cell line. HT-1080 IDH1 knockdown viability, ATP luminescence, 48 h. AID 686971, 2013. Potency, µM (doses to about 46.1 µM), inactives show at the top dose activity, negative = toxicity, usual class: cytotoxic. 2% of 360,000 active;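 note: potency is the fitted concentration of half-maximal effect; 0% = DMSO wells and -100% = cell-free medium wells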
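CellTiter-Glo luminescence after 48 h compound exposure at 37 degrees C of IDH1-knockdown HT-1080 cells in 5% FBS RPMI. %Activity scaled between DMSO wells and cell-free media wells, with curves fitted and assigned curve classes.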
TDP1 cell CPT: qHTS for Inhibitors of human tyrosyl-DNA phosphodiesterase 1 (TDP1): qHTS in cells in presence of CPT | chicken DT40 Tdp1-/-;hTDP1 cells + 20 nM CPT, ATP luminescence, 48 h | Potency, µM (highest dose often 46.2 µM), inactives show at the highest dose activity change, negative = growth inhibition, most hits filed as inhibitors | 12% of 420,000 active; note: potency is the fitted concentration of half-maximal effect; nearly all actives have a fitted effect of over 55% in size
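Cell growth measured by CellTiter-Glo luminescence after a minimum 48 h, 37 C compound exposure with 20 nM CPT in Tdp1-knockout DT40 cells stably expressing hTDP1, seeded 400/well; qHTS titration format.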
IL-1B inflam inh: qHTS for Inhibitors of Inflammasome Signaling: IL-1-beta AlphaLISA Primary Screen. THP-1 LPS/ATP IL-1B secretion, AlphaLISA, 16 h; hits give low values. 4.7% of 360,000 active. AID 743279, 2014. activity change, % at 57.5 µM; in the data active = activity change below about -50%; inconclusive = mostly about -30% to -49%
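Secreted IL-1B measured by AlphaLISA bead assay after 16 h compound exposure of THP-1 cells; compounds (final up to 57.5 uM) added 1 h before LPS (250 ng/mL) and ATP (1.25 mM) stimulation; lower signal means less secretion.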
DT40 TDP1 no CPT: qHTS for Inhibitors of human tyrosyl-DNA phosphodiesterase 1 (TDP1): qHTS in cells in absence of CPT | DT40 Tdp1-/- hTDP1 cells, no CPT, ATP luminescence, 48 h | Potency, µM (highest dose often 46.2 µM), for the others: at the highest dose activity change, negative = growth inhibition, actives largely listed as inhibitors | 15% of 420,000 active | AID 686978, 2013; note: potency is the fitted concentration of half-maximal effect; nearly all actives have a fitted effect of over 55% in size
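Seeded 400 DT40-hTDP1 cells/well (vehicle DMSO, no 20 nM CPT); pinned compounds; ≥48 hr at 37 °C; CellTiter-Glo luminescence as viability measure.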
Starred values were filed as active, the others as inactive; ? = inconclusive; nt = no result given; [ ] = dose if it differs, or a comment. Unless noted, calls come from the whole dose curve; as a rule, active = well fitted curve in the direction sought with a large enough effect; inconclusive = small, poorly fitted or top-dose-only effect, or another doubt; inactive = no such curve, though single readings can be large; an effect the other way counts as inactive or inconclusive. Unless noted, % is set by controls: 0 for no effect and ±100 for the full control effect.

SMILES	HT1080-NT tox	ELG1 DNA repair	HT1080 IDH1KD tx	TDP1 cell CPT	IL-1B inflam inh	DT40 TDP1 no CPT
COc1cc(OC)c(OC)cc1/C=C1\SC(N2CCCCC2)=NC1=O	-3.8%	?	-13.4%	-26.0%	-17.5	?
COc1cc2c(cc1OC)C(c1ccc(Br)cc1)N(C(=O)c1ccccc1C(=O)O)CC2 (stereo not given)	-5.0%	?	-9.6%	-17.5%	48.5	23.1%
COc1ccccc1CNC(=O)CN1C(=O)CSc2ccc(S(=O)(=O)N3CCCCC3)cc21	nt	nt	nt	?	nt	20.6µM*
O=C(CSc1nnc2c(Cl)cc(C(F)(F)F)cn12)N(Cc1ccccc1)Cc1ccccc1	-26.4%	-4.1%	-6.9%	-73.7%	-29.2	20.6µM*
Cc1ccc(NC(=O)Nc2ccnc(-c3cccnc3)n2)cc1	-4.0%	-19.8%	-5.9%	8.2µM*	35.6	8.2µM*
Clc1ccc(CN2C3=NCCCN3c3ccccc32)cc1	?	?	-26.8%	25.9µM*	-28.8	20.6µM*
COc1ccc(-c2csc(C(O)c3ccccc3)n2)cc1 (stereo not given)	16.9%	nt	-12.6%	?	12.3	?
COc1ccc(/C=N/NC(=O)c2c(C)nc3ccc(Br)cn23)cc1OC	?	0.0%	4.61µM*	8.2µM*	45.9	7.31µM*
O=C(OCC(=O)N1CCCC1)c1c2c(nc3ccccc13)CCCCC2	-5.5%	2.7%	0.4%	?	47.5	?
Cc1onc(-c2c(F)cccc2Cl)c1C(=O)N1CCN(c2ncc(Br)cn2)CC1	-0.3%	13µM*	-10.7%	-26.8%	-0.7	?
COc1ccc(CCN2C(=O)c3[nH]nc(-c4ccccc4O)c3C2c2ccccc2)cc1 (stereo not given)	nt	nt	nt	5.17µM*	nt	5.8µM*
COc1ccccc1C(CC(=O)Nc1ccc(C)c(C)c1)c1ccc(OC(C)C)cc1 (stereo not given)	?	-19.1%	?	?	5.7	20.6µM*
COc1ccc(N2CCN(C(=O)COc3ccccc3C#N)CC2)cc1	nt	nt	nt	-1.9%	nt	-3.0%
O=C(NCc1ccccc1Cl)c1[nH]c(C(F)(F)F)nc1-c1ccccc1	-17.1%	nt	-23.8%	-8.9%	0.0	?
Cc1ccc(CSCC(=O)N(C)CC(=O)Nc2ccc(Cl)c(Cl)c2)cc1	-15.7%	-18.7%	0.7%	?	-5.9	?
O=C(C[C@@H]1C/C=C\C[C@@H](Cc2ccc(F)cc2)C(=O)OC[C@H]2CCCN2C1=O)N[C@H](CO)Cc1ccccc1	0.6%	?	0.6%	?	-4.9	20.6µM*
CCCCCCN1CCN(C2CN(Cc3cn(Cc4cccc(C(F)(F)F)c4)nn3)S(=O)(=O)C2)CC1 (stereo not given)	?	nt	-24.2%	?	-14.3	?
CCn1c2c(c3cc(Cl)ccc31)CCCC2=O	5.0%	1.7%	2.3%	-29.1%	5.3	-28.3%
COc1ccc(-c2noc(CSc3nnc(C)n3-c3ccc(OC)cc3)n2)cc1	nt	nt	nt	-19.1%	nt	?
CCOC(=O)C1=C(C)N=c2s/c(=C/c3cccc([N+](=O)[O-])c3O)c(=O)n2C1c1cc(OC)c(OC)c(OC)c1 (stereo not given)	-3.9%	-5.5%	4.0%	?	19.4	7.31µM*
CCc1cccc(C)c1Nc1nn2c(=O)c3ccccc3nc2s1	nt	nt	nt	11.6µM*	nt	23.1µM*
O=c1c2cnn(-c3ccc(F)cc3)c2ncn1Cc1ccccc1Cl	nt	nt	nt	-13.6%	nt	-19.8%
O=C(N/C(=C\c1ccco1)C(=O)N1CCCC(CO)C1)c1ccccc1 (stereo not given)	7.6%	-0.2%	13.1%	9.9%	14.0	6.8%
COc1cccc(N2CCN(C(=O)Cn3ncc4c3-c3ccccc3OC4)CC2)c1	nt	nt	nt	-24.0%	nt	23.1µM*
CCC1(C2CCN(Cc3cccc(Cl)c3)CC2)NC(=O)N(CC2COc3ccccc3O2)C1=O (stereo not given)	nt	nt	nt	-3.8%[9.04 µM]	nt	?
SMILES	HT1080-NT tox	ELG1 DNA repair	HT1080 IDH1KD tx	TDP1 cell CPT	IL-1B inflam inh	DT40 TDP1 no CPT
COC(=O)c1ccsc1NS(=O)(=O)c1ccccc1	8.9%	7.1%	9.8%	-12.6%	15.3	19.4%
CC(=O)OCC1(C)CN(c2ccccc2)N(C(C)=O)C1=O (stereo not given)	20.6µM*	-13.1%	?	?	11.6	20.6µM*
O=C(Nc1ccc2nc(-c3ccco3)c(-c3ccco3)nc2c1)N1CCCCCC1	-29.3%	?	?	11.6µM*	?	14.6µM*
CCCN(CCC)S(=O)(=O)c1ccc(C(=O)Nc2cccc(-c3nc4ccccc4[nH]3)c2)cc1	nt	nt	nt	4.61µM*	nt	4.61µM*
COC(=O)c1c(-c2ccc(Cl)cc2)noc1N1CCN(c2ccccc2F)CC1	nt	nt	nt	-0.7%	nt	7.1%
Oc1ccc(NCc2cccc(OCc3ccc(F)cc3)c2)cc1	?	?	-19.7%	23.1µM*	28.9	18.4µM*
Cc1ccc(CS(=O)(=O)c2ccc(C(=O)N3CCCCC3)cc2[N+](=O)[O-])cc1	-0.9%	-23.3%	-9.2%	?	-11.5	?
Cc1c(/C=C(\C#N)C(=O)NCc2ccccc2)cc(C#N)n1C	-6.4%	21.8%	-5.8%	-1.1%	-7.9	-23.5%
Cc1ccc(OCC(=O)N/N=C\c2ccncc2)c(C)c1	-2.2%	-2.7%	-1.2%	-14.0%	-3.6	?
CN(C)NC(=S)NC(=O)C12CC3CC(CC(C3)C1)C2	-13.5%	13.8%	4.5%	4.11µM*	0.0	8.2µM*
CN1CCCN(c2ncnc3scc(-c4ccc(F)cc4)c23)CC1	3.1%	10.0%	-1.1%	-21.3%	-7.2	?
O=C(COc1ccccc1[N+](=O)[O-])N/N=C/c1ccccn1	-4.0%	23.1%	-2.1%	-4.2%	-17.7	-24.6%
Cc1cccc(CN2[C@H](COCc3ccccc3)C=CS2(=O)=O)c1	2.8%	nt	8.3%	?	?	?
O=Cc1ccccc1OCc1ccc2c(c1)OCO2	?	?	?	5.17µM*	32.8	2.91µM*
